Our source for the growth values is PubChem BioAssay (NCI).

Compounds without any hit were thinned out: in the full panel of roughly 83,000, 20% have a hit.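 Testing used 96-well plates and a 48-hour single-concentration exposure. Example: -40 means 40% of the starting cells died.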 A number with no mark means an inactive call. The source made the active and inactive calls. Rule for the calls: active = growth percent below 10; inactive = the rest.

One experiment relates to MDA-MB-435 melanoma. Nature of the experiment: NCI-60 one-dose screen, 48 h (100 = growth as untreated, 0 = no growth, -100 = all killed). The conditions noted are these: 10 µM unless noted.
As to `C=CN(C(=O)N1CCN(c2cc3c(cc2F)c(=O)c(C(=O)O)cn3C2CC2)CC1)c1nc(-c2ccc(Cl)cc2)cs1`, the growth was 74.8%.
Still for that read-out and setting: to `Cc1ccccc1N1CCN(C(=S)c2ccccc2)CC1` belongs 103%; to `COc1ccc(Cl)cc1Nc1nc(C(F)(F)F)ccc1C(=O)N/N=C/c1ccc([N+](=O)[O-])cc1`, 15.9%; to `O=C(Nc1nc(Cl)nc(Nc2ccc(N3CCOCC3=O)cc2)n1)c1ccc(Cl)s1`, 96.4%.
For `COCCOC(C)C(/C=N/NC(N)=S)=N/NC(N)=S` (configuration not stated), the growth is 87.4%.

The test system of the next experiment is SW-620 colon. Described as above. Conditions: 10 µM unless noted.
For the molecule `CCn1cc(C(=O)O)c(=O)c2cc(F)c(N3CCN(CC(=O)Nc4ccccc4)C(C)C3)c(F)c21` (configuration not stated), the growth is 105%.
`c1cc(OCCN2CCCCC2)ccc1CNc1ccc2nc(CCC3CCCCC3)[nH]c2c1`: the growth is 2.97% (active).
Regarding `COC1C(O)CC(OC2CC(OC3CC(O[C@@H]4C(=O)c5c(cc6cc(OC7CC(OC8CC(O)C(O)C(C)O8)C(O)C(C)O7)c(C)c(O)c6c5O)CC4[C@H](OC)C(=O)C(C)=O)OC(C)C3O)OC(C)C2O)OC1C` (some centres not stated), the growth is 8.3% (active).
On to `Cc1ccc(OCCOCCOCCOc2ccc(C)n(O)c2=S)c(=S)n1O`, for which the growth is 24.5%.
With `Cn1cc(-c2csc(-c3cn(CCCN4CCOCC4)c4ccc(F)cc34)n2)c2cccnc21`, the growth is 61%.
On to `O=C1c2cccnc2C(=O)c2c1c(C(=O)OCCc1ccccn1)c1ccccn21`, for which the growth was 2.3% (active).
The same measure, in the same setting: to `C#CCOc1cccc(Nc2ncnc3c2ncn3C2CCN(C(=O)CCl)C2)c1` (configuration not stated) belongs -64.2% (active).
On the same count and under the same terms, with `O=C(Cn1nc(-c2cccc3ccccc23)ccc1=O)NCc1cccc(Cl)c1` the figure was 55% [50 µM].
Same read-out and setting: with `CC1(C)CC[C@]23CC[C@]4(C)[C@H](CC[C@@H]5[C@@]6(C)C/C(=C/O)C(=O)C(C)(C)[C@@H]6CC[C@]54C)[C@H]2[C@H]1OC3` the figure was 103%.
`Clc1ccc(-c2cc(-c3ccccc3)nc(N3CCN(CCCNc4ccnc5cc(Cl)ccc45)CC3)n2)cc1`: the growth is -42.3% (active).
In the case of `Nc1nc(C(=O)N/N=C/c2ccc(F)cc2)nn1-c1ccc(S(N)(=O)=O)cc1`, the growth was 99.2%.
Still for that read-out and setting: to `CN(C)c1ccc(CNCCO)cc1` belongs 94.5%.
Still for that read-out and setting: to `Nc1c(Br)cc2c(c1Br)Cc1cc([N+](=O)[O-])ccc1-2` belongs 103%; to `COC(=O)Cn1c2c(c3c(OC)cccc31)C(=O)c1ccccc1-2`, 96.9%.
Same read-out and setting: with `O=C(/C=C/c1ccccc1)c1ccc(-n2cc(CN3CCN(c4cc5c(cc4F)c(=O)c(C(=O)O)cn5C4CC4)CC3)nn2)cc1` the figure was 83.7%; with `Cc1cc2oc(/C=C/c3ccccc3)cc(=O)c2c(C)c1Cl`, 100%.
In the case of `Cc1nc(N/N=C/c2cn(-c3ccccc3)nc2-c2cc3ccccc3oc2=O)sc1N=Nc1ccccc1`, the growth was 78.8%.
On the same count and under the same terms, with `Oc1c(CN2CCC(N3CCOCC3)CC2)cc(Cc2cc(CN3CCC(N4CCOCC4)CC3)c(O)c3ncccc23)c2cccnc12` the figure was 28.2%.
Take `N#Cc1nn(-c2cc(=O)[nH]c3ccc(Br)cc23)c(N)c1C#N`: the growth was 83.5%.
On the same count and under the same terms, to `CC(=O)c1c(Nc2cccc(F)c2)[nH]c2c(Cl)cc(Cl)c(Cl)c2c1=O` belongs 9.59% (active); to `O=c1cc(CP(=O)(O)O)c2cc(O)c(-c3ccccc3)cc2o1`, 98.3%.
Same read-out and setting: to `CC(=O)c1sc(-c2ccc(F)cc2)cc1O` belongs 106%; to `CC(=O)c1ccc(-n2cc(CN3CCN(c4cc5c(cc4F)c(=O)c(C(=O)O)cn5C4CC4)CC3)nn2)cc1`, 90%; to `COc1ccc(CN2C(=O)OC(C)(COC(C)=O)C2=O)cc1` (configuration not stated), 107%.
On to `O=C1CCCC1[n+]1ccccc1` (configuration not stated), for which the growth was 117%.
On the same count and under the same terms, to `CN(C)CCC(=O)C1CC1` belongs 102%.
In the case of `O=c1oc2c(cnc3ccccc32)cc1-c1cccc(Cl)c1`, the growth was 106%.
On the same count and under the same terms, with `C/C(=C(\c1ccc(OCCN2CCCCCC2)cc1)c1ccc(OC(=O)c2ccccc2)cc1)c1ccc(Cl)cc1` the figure was 25.8%.
For the molecule `Nc1cccc(-c2ccc(COc3ccc(CC4SC(=O)NC4=O)cc3)cc2)c1` (configuration not stated), the growth is 34.2%.
Same read-out and setting: with `C=C(C)[C@@H]1CC[C@]2(COC3CCCCO3)CC[C@]3(C)[C@H](CC[C@@H]4[C@@]5(C)C=C(C=O)C(=O)C(C)(C)[C@@H]5CC[C@]43C)[C@@H]12` (some centres not stated) the figure was -37.8% (active); with `O=C1CCCCN1c1ccc(C2=NCCCN2)cc1`, 85.7%; with `Cc1cc(=O)oc2cc(Oc3nc(Br)cn4c(Br)cnc34)ccc12`, 116%.
For the molecule `C=CN(C(=O)N1CCN(c2cc3c(cc2F)c(=O)c(C(=O)O)cn3C2CC2)CC1)c1nc(-c2ccc(Cl)cc2)cs1`, the growth was 93.9%.
Still for that read-out and setting: to `Cc1ccccc1N1CCN(C(=S)c2ccccc2)CC1` belongs 98.3%; to `COc1ccc(Cl)cc1Nc1nc(C(F)(F)F)ccc1C(=O)N/N=C/c1ccc([N+](=O)[O-])cc1`, 5.81% (active); to `O=C(Nc1nc(Cl)nc(Nc2ccc(N3CCOCC3=O)cc2)n1)c1ccc(Cl)s1`, 76.1%.
Still for that read-out and setting: to `COCCOC(C)C(/C=N/NC(N)=S)=N/NC(N)=S` (configuration not stated) belongs 61.7%.
